Source: PubChem
HePTP inhibitor: inhibitors of human HePTP phosphatase, primary screen, biochemical, absorbance, leukemia target; Tyrosine-protein phosphatase non-receptor type 7 (Homo sapiens), P35236; recombinant HePTP phosphatase activity, OD absorbance; inhibition, % at 20 µM; 0.64% of 110,000 active; AID 521, 2006; in the data active means inhibition above about 50%
MKP-1 inh: MKP-1 phosphatase inhibitors, primary screen, biochemical, in vitro | Dual specificity protein phosphatase 1 (Homo sapiens), P28562 | recombinant MKP-1, OMFP hydrolysis fluorescence | inhibition, %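 (compounds tested at a single concentration somewhere between 10 and 100 µM)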 | 0.15% of 65,000 active | AID 374, 2006;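 active means inhibition above about 50%, limit read from the data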
Cdc25B inh: inhibitors of Cdc25B phosphatase catalytic domain, primary screen, biochemical, OMFP fluorescence | recombinant Cdc25B, OMFP fluorescence Ex485/Em525 | inhibition, %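 (compounds tested at 10 µM final in the well)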 | 0.1% of 65,000 active | AID 368, 2006; in the data active means inhibition above about 50%
Hsp90 block: tumor Hsp90 inhibitors, primary screen, cell lysate, fluorescence polarization, NCI-N417 lysate | Cy3B-geldanamycin FP displacement | inhibition, % at 30 µM | 0.35% of 64,000 active | AID 429, 2006;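 active means inhibition above 50%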
BAP1 block: inhibitors of BAP1 deubiquitinase, primary screen, biochemical, Ub-AMC fluorescence, kinetic. 0.48% of 72,000 active. calls only at 20 µM. recombinant BAP1, Ub-AMC hydrolysis fluorescence kinetic; stronger effect = lower value. AID 436, 2006. Ubiquitin carboxyl-terminal hydrolase BAP1 (Homo sapiens), Q92560;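 active means activity remaining at or below 50% of control, provided the compound also passes the data quality filters; inactive means the rest, including low values that fail the filters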
Target sequence (Q92560 whole entry, looked up): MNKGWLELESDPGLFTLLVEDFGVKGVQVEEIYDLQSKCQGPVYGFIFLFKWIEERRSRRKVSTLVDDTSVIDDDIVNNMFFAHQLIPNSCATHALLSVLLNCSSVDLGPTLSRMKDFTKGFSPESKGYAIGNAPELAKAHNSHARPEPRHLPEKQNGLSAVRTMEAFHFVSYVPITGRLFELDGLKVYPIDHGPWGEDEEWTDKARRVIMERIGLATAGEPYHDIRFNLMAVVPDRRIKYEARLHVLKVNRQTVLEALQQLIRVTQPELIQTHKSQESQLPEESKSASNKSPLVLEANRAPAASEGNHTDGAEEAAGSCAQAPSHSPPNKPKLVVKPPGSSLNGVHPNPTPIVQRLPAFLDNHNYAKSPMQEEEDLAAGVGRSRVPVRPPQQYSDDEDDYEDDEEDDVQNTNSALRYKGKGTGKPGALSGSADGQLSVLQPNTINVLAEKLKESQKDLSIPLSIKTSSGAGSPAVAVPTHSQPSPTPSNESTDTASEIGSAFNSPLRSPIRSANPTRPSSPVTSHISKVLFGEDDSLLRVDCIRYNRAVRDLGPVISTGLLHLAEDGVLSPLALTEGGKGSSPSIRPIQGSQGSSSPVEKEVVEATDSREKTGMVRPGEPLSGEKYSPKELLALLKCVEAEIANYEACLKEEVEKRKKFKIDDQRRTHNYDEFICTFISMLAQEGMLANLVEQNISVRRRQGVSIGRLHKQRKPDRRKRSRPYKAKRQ
Hits are given with their value; 0 = inactive; - = no result given; + = active, no number; ! = repeats disagree. Compounds with a hit are over-represented: about 1.1% of the library has one in this group of screens.

SMILES	HePTP inhibitor	MKP-1 inh	Cdc25B inh	Hsp90 block	BAP1 block
Cn1c(=O)c(NCCO)c2c3c(cccc31)C(=O)c1ccccc1-2	0	0	0	135	0
O=C(O)CN1C(=O)/C(=C\c2ccc(-c3cccc4c3C(=O)c3ccccc3C4=O)o2)SC1=S	101	-	-	-	-
CN1CCN(C(=O)c2ccc(Cl)c(Cl)c2)CC1	0	-	-	-	-
O=C(Nc1ccccc1C(=O)Nc1ccc(Cl)cc1)c1ccco1	103	-	-	-	-
O=S(=O)(c1ccc2c(c1)OCCO2)N1CCCCC1	0	-	-	-	-
Cc1cccc(C2CN(C)CCc3c2cc(O)c(O)c3Cl)c1 (stereo unspecified)	-	-	-	69	0
O=S(=O)(Nc1ccc(Nc2ccc(F)cc2)cc1)c1ccc(F)cc1	0	-	-	-	-
CCN1C(=O)/C(=C\c2ccc(-c3ccccc3C(=O)OC)o2)SC1=S	0	-	-	-	-
O=C(CSc1nc2c(cnn2-c2ccccc2)c(=O)[nH]1)c1ccc(Cl)cc1	0	56	0	0	-
Cc1ccc(SCc2nc(-c3ccncc3)no2)cc1	0	0	0	0	0
COCCCNC(=O)CN(c1ccc(C)c(Cl)c1)S(C)(=O)=O	0	-	-	-	-
Cc1cccc(N2CCN(S(=O)(=O)c3ccc4c(c3)CCN4C(=O)CCC(=O)O)CC2)c1C	0	51	0	0	0
COc1cccc2sc(=NC(=O)C3CCCCC3)n(C)c12	-	-	-	-	0
COC(=O)c1ccc(C(=O)OC)c(NC(=O)CCC(=O)O)c1	102.1!	0	0	0	0
O=C(CSc1ccc(C(F)(F)F)cc1[N+](=O)[O-])Nc1ccccc1	105	-	-	-	-
CCOc1cc(/C=C2/C(=N)N3N=C(CC)SC3=NC2=O)ccc1OC(=O)c1cccc([N+](=O)[O-])c1	103	-	-	-	-
CN(C)Cc1c(O)c[n+]([O-])c2ccccc12	103	-	-	-	-
c1ccc2sc(SCc3ccc(-c4nnco4)cc3)nc2c1	0	0	0	91	-
CCOc1cc(N2CCOCC2)c(OCC)cc1NC1=NCCCCC1	0	0	0	61	0
Cc1ccc(C(=O)CC(=O)c2ccc(C(C)(C)C)cc2)c(O)c1	0	-	-	-	-
C=CCN1C(=O)/C(=C\c2ccc(-c3ccc([N+](=O)[O-])cc3C)o2)C(=O)NC1=S	103	-	-	-	-
CC1=C(C#N)c2nc(N)c(C#N)c(C)c2/C1=C/c1ccc(-c2cccc(C(=O)O)c2)o1	103	-	-	-	-
O=C1/C(=C/c2cc([N+](=O)[O-])ccc2Cl)SC(=S)N1c1ccccc1	0	-	-	-	-
CCc1ccccc1N1C(=O)C2C(c3ccccc3Cl)OC3(C(=O)c4ccccc4C3=O)C2C1=O (stereo unspecified)	103.6	-	-	-	0
CCN(CC)S(=O)(=O)c1ccc2oc(C(=O)Nc3ccc(OC)cc3OC)c(C)c2c1	0	0	0	0	-
SMILES	HePTP inhibitor	MKP-1 inh	Cdc25B inh	Hsp90 block	BAP1 block
Cc1cc(NC(=O)c2ccc(-c3ccc(Br)cc3)o2)ccc1NC(=O)c1ccco1	0	-	-	-	-
Cc1cc(C=O)c(C)n1-c1cccc([N+](=O)[O-])c1	0	-	-	-	-
COCCN1C(=O)/C(=C\c2ccc(-c3ccc(Br)cc3)o2)SC1=S	0	-	-	-	-
O=[N+]([O-])c1cccc(S(=O)(=O)NCc2cccnc2)c1	0	-	-	-	-
Cc1ccc(C(=O)NCCNC(=O)c2nonc2N)cc1	-	-	-	-	0
Cc1ccc(NC(=O)c2c(-c3ccccc3)noc2C)cc1C	104	-	-	-	-
COc1cc(C(=O)NCC(=O)n2nc(C)cc2C)cc(OC)c1OC	0	0	0	0	0
O=C1NC(=S)N/C1=C\c1ccc(-c2cc([N+](=O)[O-])ccc2Br)o1	102	-	-	-	-
CCc1ccccc1NC1=C(Cl)C(=O)N(c2ccccc2Cl)C1=O	0	-	-	-	0
Cc1ccc(/C=N\NC(=O)c2ccc(O)cc2)cc1	0	-	-	-	-
N#Cc1c(-c2ccc(Br)cc2)cc(-c2ccco2)c(C#N)c1N	100.7	-	-	-	-
O=C(O)/C=C/c1ccc(O)c(O)c1	0	0	0	52.9	0
COc1ccc(-c2onc(C)c2-c2ccccc2)c(O)c1	0	0	0	0	0
CC(=O)c1sc(NC(=O)c2ccc3c(c2)OCO3)nc1C	103	-	-	-	-
O=C(NCCCn1ccnc1)c1noc2c1CCc1ccccc1-2	0	0	0	63	0
COc1cccc(C(=O)NCC(=O)n2nc(C)cc2C)c1	0	0	0	121	0
Oc1ccc(/C=N/N=C/c2ccc(O)c(O)c2)cc1O	0	-	-	-	-
CCN(CC)c1ccc(/C=C2/C(=O)NN(c3ccc(C)cc3)C2=O)c(O)c1	60.6	-	-	-	-
COc1ccc(/C=C/C(=O)n2nc(C)cc2C)cc1OC	0	-	-	-	-
C=CCn1c(SCC(=O)c2ccc(O)c(O)c2)nnc1-c1ccccc1OC	0	0	0	71.0	0
C=CCOc1c(Br)cc(/C=C2/C(=O)NC(=O)N(c3ccccc3F)C2=O)cc1OCC	0	-	-	-	-
O=C(Nc1ccccc1)C1=C(O)CC(c2ccco2)CC1=Nc1ccccc1 (stereo unspecified)	0	0	0	0	0
O=C1C(Cl)=CC(=NS(=O)(=O)c2ccccc2)C=C1Cl	87	-	-	-	-
Cc1ccc(OCc2nc(-c3ccc(Cl)cc3Cl)no2)c(C)c1	0	-	-	-	-
C=CCN1C(=O)/C(=C\c2ccc(-c3ccc([N+](=O)[O-])cc3Br)o2)C(=O)NC1=S	98	-	-	-	-
SMILES	HePTP inhibitor	MKP-1 inh	Cdc25B inh	Hsp90 block	BAP1 block
C=CCN1C(=O)/C(=C\c2ccc([N+](=O)[O-])o2)C(=O)NC1=S	103	-	-	-	-
Cc1ccc(OCCc2c(C)n[nH]c2C)c(Cl)c1	105	-	-	-	-
O=C1NC(=S)N/C1=C\c1ccc(-c2cccc([N+](=O)[O-])c2)o1	0	-	-	-	-
CCOC(=O)C1CCN(CC(=O)Nc2c(C(=O)OC)[nH]c3ccc(Cl)cc23)CC1	0	0	0	0	0
O=C(N/N=C/c1ccc([N+](=O)[O-])o1)c1ccc(O)cc1	102	-	-	-	-
O=[N+]([O-])c1cccc(Nc2ncnc3ccc(Br)cc23)c1	0	-	-	-	-
CCOC(=O)c1cnc(SCc2ccc(C)cc2)nc1N	0	0	0	0	0
C=CCN1CCc2cc(O)c(O)cc2C(c2ccccc2)C1 (stereo unspecified)	-	-	-	56	0
CC(C)(C)C1CCc2c(sc(NC(=O)C3CC4CCC3C4)c2C(N)=O)C1 (stereo unspecified)	97.4	-	-	-	-
O=C(NCCCn1ccnc1)c1noc2c1CCCC2	0	0	0	0	0
Cc1cc2nnc(SCC(=O)O)n2c2ccccc12	-	-	-	-	0
Cc1cccc(OCC(=O)Nc2ccc(Cl)c(Cl)c2)c1C	0	-	-	-	-
O=C(Nc1ccc(-c2nc3ccccc3[nH]2)cc1)c1ccc(Cl)c(Cl)c1	101	-	-	-	-
Cc1occc1C(=O)NC(C)C1CCCO1 (stereo unspecified)	0	0	0	0	0
CCCSc1nc2c(cnn2-c2ccc(F)cc2)c(=O)[nH]1	0	0	0	0	0
